Laboratory results as given in PubChem BioAssay (NCI).
The panel holds about 79,000 compounds, 15% with a hit somewhere; the sample as a whole holds those more often. The source made the active and inactive calls. Cut-off read from the data, not from the text of the source: active = growth inhibition above about 70%; inactive = the rest.

Key:
[1] = NCI Yeast Anticancer Drug Screen. Data for the rad52 strain (AID 147);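 note: 0% = growth of vehicle-treated control cultures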; settings: S. cerevisiae rad52 mutant growth inhibition, active compounds read high
Method in brief: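 Vehicle-treated cultures served as the reference for growth inhibition of compound-exposed yeast bearing a DNA repair mutation.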

[2] = NCI Yeast Anticancer Drug Screen. Data for the wt1 strain (AID 149);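 note: 0% = growth of vehicle-treated wt1 cultures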; settings: S. cerevisiae wt1 strain (SPY 50644) growth inhibition, active compounds read high
Method in brief: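 Measured: growth of wt1 yeast under compound versus vehicle treatment, reported as inhibition.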

[3] = NCI Yeast Anticancer Drug Screen. Data for the rad50EPP+ strain (AID 151);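 note: 0% = growth of vehicle-treated control cultures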; settings: S. cerevisiae rad50 mutant strain, active compounds read high
Method in brief: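 In this screen, rad50EPP+ yeast were exposed to compounds. Growth inhibition was scored against vehicle-treated controls.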

[4] = NCI Yeast Anticancer Drug Screen. Data for the rad50 strain (AID 155);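 note: 0% = growth of vehicle-only cultures of the same strain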; settings: S. cerevisiae rad50 strain growth inhibition, active compounds read high
Method in brief: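 Growth of the mutant yeast was measured after compound exposure and referenced to vehicle-treated cultures.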

[5] = NCI Yeast Anticancer Drug Screen. Data for the mec2-1 strain (AID 157); settings: S. cerevisiae mec2-1 strain, active compounds read high
Method in brief: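 Vehicle-treated cultures served as reference for growth inhibition of compound-exposed mec2-1 yeast.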

[6] = NCI Yeast Anticancer Drug Screen. Data for the rad14 strain (AID 159);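 note: 0% = growth of vehicle-treated control cultures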; settings: S. cerevisiae rad14 strain growth inhibition, active compounds read high
Method in brief: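 Here, inhibition of yeast growth was measured after compound exposure, using a strain with a genetic defect in DNA damage repair and vehicle-treated cultures as the reference.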

[7] = NCI Yeast Anticancer Drug Screen. Data for the sgs1 mgt1 strain (AID 161);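 note: 0% = growth of cultures given vehicle only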; settings: S. cerevisiae sgs1 mgt1 strain, active compounds read high
Method in brief: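 Genetically altered yeast, compound exposure, growth inhibition relative to vehicle.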

[8] = NCI Yeast Anticancer Drug Screen. Data for the CLN2oe strain (AID 163);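 note: 0% = growth of vehicle-only control cultures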; settings: S. cerevisiae CLN2oe strain, active compounds read high
Method in brief: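 Inhibition relative to vehicle-treated yeast is reported. Cells: strain with genetic alteration in cell-cycle control, grown with compound.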

[9] = NCI Yeast Anticancer Drug Screen. Data for the cln2 rad14 strain (AID 165);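 note: 0% = growth equal to vehicle treated cultures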; settings: S. cerevisiae cln2 rad14 strain, active compounds read high
Method in brief: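 Each compound was tested on cln2 rad14 yeast. Inhibition of growth was calculated against vehicle-exposed controls.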

[10] = NCI Yeast Anticancer Drug Screen. Data for the bub3 strain (AID 167); settings: S. cerevisiae bub3 mutant strain, active compounds read high
Method in brief: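 Whole-cell yeast assay. The mutant strain was incubated with compounds, and growth inhibition was determined by comparison with vehicle-treated cells.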

[11] = NCI Yeast Anticancer Drug Screen. Data for the wt2 strain (AID 169);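 note: 0% = growth of vehicle-treated yeast cultures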; settings: S. cerevisiae wt2 strain growth inhibition, active compounds read high
Method in brief: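 Inhibition of yeast growth was determined after compound treatment, normalised to controls receiving only vehicle.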

[12] = NCI Yeast Anticancer Drug Screen. Data for the mlh1 strain (AID 171);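 note: 0% = growth of vehicle-treated control cultures of the same strain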; settings: S. cerevisiae mlh1 strain growth inhibition, active compounds read high
Method in brief: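 Vehicle-normalised growth inhibition of a repair- or checkpoint-altered yeast strain following compound treatment.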

[13] = NCI Yeast Anticancer Drug Screen. Data for the sgs1 strain (AID 173);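 note: 0% = growth of vehicle-only control cultures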; settings: S. cerevisiae sgs1 mutant, active compounds read high
Method in brief: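 Screen format: yeast with repair or checkpoint alterations, compound exposure, growth read relative to vehicle.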

[14] = NCI Yeast Anticancer Drug Screen. Data for the mlh1 rad18 strain (AID 175); settings: S. cerevisiae mlh1 rad18 strain growth inhibition, active compounds read high
Method in brief: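 Vehicle-treated cultures served as the reference for growth inhibition in a yeast strain carrying DNA damage repair alterations exposed to each compound.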

[15] = NCI Yeast Anticancer Drug Screen. Data for the rad18 strain (AID 177); settings: S. cerevisiae rad18 mutant growth inhibition, active compounds read high
Method in brief: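 Test articles were incubated with altered yeast defective in DNA damage repair. Results are given as inhibition of growth versus vehicle.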

[16] = at 5.0 µM (retest, dose inferred, filed as 0.5)
[17] = at 50.0 µM (retest, dose inferred, filed as 5.0)

Measured: growth inhibition

O=C1C=CC(=O)N1c1ccc2c(c1)OCO2
active: [1]; at 3.7 µM 94% | [1]; at 11.0 µM 100% | [1]; at 33.0 µM 100% | [1]; at 100.0 µM 100% | [2]; at 3.7 µM 96% | [2]; at 11.0 µM 100% | [2]; at 33.0 µM 100% | [2]; at 100.0 µM 100% | [3]; at 3.7 µM 80% | [3]; at 11.0 µM 99% | [3]; at 33.0 µM 99% | [3]; at 100.0 µM 99% | [4]; at 3.7 µM 86% | [4]; [16] 84% | [4]; at 11.0 µM 99% | [4]; at 33.0 µM 99% | [4]; [17] 97% | [4]; at 50.0 µM 99% | [4]; at 100.0 µM 99% | [5]; at 3.7 µM 76% | [5]; at 11.0 µM 100% | [5]; at 33.0 µM 100% | [5]; [17] 99% | [5]; at 50.0 µM 98.5% | [5]; at 100.0 µM 99% | [6]; at 3.7 µM 99% | [6]; at 11.0 µM 100% | [6]; at 33.0 µM 100% | [6]; at 100.0 µM 100% | [7]; [17] 98% | [7]; at 50.0 µM 99.2% | [8]; at 11.0 µM 100% | [8]; at 33.0 µM 100% | [8]; at 100.0 µM 99% | [9]; [17] 98% | [9]; at 50.0 µM 99% | [10]; at 3.7 µM 90% | [10]; at 11.0 µM 100% | [10]; at 33.0 µM 99% | [10]; [17] 98% | [10]; at 50.0 µM 99.2% | [10]; at 100.0 µM 99% | [11]; at 3.7 µM 99% | [11]; at 11.0 µM 100% | [11]; at 33.0 µM 100% | [11]; at 100.0 µM 100% | [12]; at 11.0 µM 100% | [12]; at 33.0 µM 100% | [12]; at 100.0 µM 99% | [13]; at 3.7 µM 85% | [13]; at 11.0 µM 100% | [13]; at 33.0 µM 100% | [13]; at 100.0 µM 100% | [14]; [17] 97% | [14]; at 50.0 µM 99.2% | [15]; at 11.0 µM 100% | [15]; at 33.0 µM 100% | [15]; at 100.0 µM 99%
inactive: [1]; at 1.2 µM 11% | [2]; at 1.2 µM 9% | [3]; at 1.2 µM 9% | [4]; at 1.2 µM 12% | [5]; at 1.2 µM -3% | [5]; [16] 12% | [6]; at 1.2 µM 21% | [7]; [16] 8% | [8]; at 1.2 µM -9% | [8]; at 3.7 µM 40% | [9]; [16] -4% | [10]; at 1.2 µM 2% | [10]; [16] 25% | [11]; at 1.2 µM 17% | [12]; at 1.2 µM -11% | [12]; at 3.7 µM 58% | [13]; at 1.2 µM 15% | [14]; [16] -39% | [15]; at 1.2 µM -6% | [15]; at 3.7 µM 58%
